# SMARCA2 activ = SMARCA2 function activation, primary screen. MG213 cells, MMTV-luciferase reporter, dexamethasone, overnight. activation, % at 9.1 µM. 1% of 370,000 active; in the data active means activation above about 7.8%;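 further: 0% = vehicle wells and 100% = reference activator wells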
# esBAF inh = inhibitors of esBAF chromatin remodeling in mouse ES cells; 2% of 350,000 active; Bmi1-luciferase knock-in reporter, 24 h; 100% = twice the neutral-well signal; reporter increase, % at 12.5 µM; in the data active means activation above about 40%;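 further: 0% = median of the plate's neutral control wells and 100% = double that signal; a rise in the Bmi1 reporter signal indicates esBAF inhibition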
# Jurkat NFkB inh = lowers PMA/ionomycin-induced NF-kB signal in Jurkat cells | inhibition, % at 4 µM | 0.53% of 330,000 active | PMA/ionomycin-induced NF-kB luciferase reporter, luminescence | AID 435003; in the data active means inhibition above about 50%
# Gli-Sufu antag = blocks Gli-Sufu signaling in a luciferase reporter. Sufu-KO-LIGHT fibroblasts, Gli luciferase reporter luminescence. inhibition, % at 5 µM. 0.74% of 340,000 active;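 active means inhibition above about 55%, limit read from the data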;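 further: 0% = DMSO-treated cells and 100% = wells with medium but no cells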
# 697 NFkB inh = inhibitors of the PMA/ionomycin-induced NF-kB reporter in 697 B cells; 0.33% of 330,000 active; inhibition, % at 4 µM; 697 B-cell NF-kB luciferase reporter, 16 h; AID 435022; in the data active means inhibition above about 35%
# 697 NFkB conf = inhibitors of the PMA/ionomycin-induced NF-kB reporter in 697 B cells, retest | shares compounds with 697 NFkB inh | 697 B-cell NF-kB luciferase, 16 h | inhibition, % at 4 µM | 35% of 2,000 active | AID 449746; in the data active means inhibition mostly above about 28%, no sharp cut-off; inactive means mostly below about 22%
# Active calls of the source: *; · = no result given. The list is not random: actives were taken first. Their share in the collection is about 3.3%.
SMILES,SMARCA2 activ,esBAF inh,Jurkat NFkB inh,Gli-Sufu antag,697 NFkB inh,697 NFkB conf
Brc1cccc(-c2nnc(-c3ccccc3)o2)c1,-1,·,-104,-84,-124,·
N#C[C@H]1[C@H](c2ccc(-c3ccccc3F)cc2)[C@@H](CO)N1C(=O)C1CC1,·,5,·,·,·,·
O=C(CCCN1C(=O)/C(=C/c2ccccc2Cl)SC1=S)NNC(=O)c1ccc(Cl)cc1,-9,·,19,17,61*,52*
CC(=O)Nc1sc(NC(=O)c2ccc(C)cc2)nc1-c1cccs1,4,7,-8,16,36*,13
CCN(CC)c1ccc2cc(-c3nc4ccccc4[nH]3)c(=O)oc2c1,·,-34,-149,-58,-303,-375
COc1ccc(NC(=O)N(C)C[C@@H]2Oc3cc(-c4ccc(C)cc4)ccc3S(=O)(=O)N([C@H](C)CO)C[C@H]2C)cc1,·,0,·,·,·,·
C[C@@H]1CCCCO[C@@H](CN(C)C(=O)NC2CCCCC2)[C@@H](C)CN([C@@H](C)CO)C(=O)c2cc(NC(=O)Nc3ccc(C(F)(F)F)cc3)ccc2O1,·,-9,·,·,·,·
Cc1ccc(NC(=O)Nc2ccc3c(c2)CCC3)c(C)c1,1,7,-9,-11,-8,·
C[C@@H]1CN([C@@H](C)CO)C(=O)c2c(c3ccccc3n2C)-c2ccccc2CO[C@@H]1CN(C)CC1CC1,·,-6,·,·,·,·
Cc1cccc2cc(/C=N/Nc3ccc(C(=O)O)cc3)c(Cl)nc12,6,·,-76,-134,-309,-247
CCN(CC(=O)Nc1c(F)cccc1F)C(=O)C1(c2ccccc2)CC1,-3,13,7,11,50*,19*
O=C(C[C@@H]1CC[C@H]2[C@@H](COC[C@@H](O)CN2C(=O)Nc2cc(Cl)cc(Cl)c2)O1)NCC1CCCCC1,·,0,·,·,·,·
COCC#Cc1ccc2c(c1)O[C@@H](CN(C)S(=O)(=O)c1ccc(F)cc1)[C@@H](C)CN([C@H](C)CO)S2(=O)=O,·,-3,·,·,·,·
Cc1ccc(C(=O)NC(=S)Nc2ccc(-c3cc4ccccc4oc3=O)cc2)c(C)c1,-6,-20,10,4,36*,9
COCCNC(=O)c1c(N)n(-c2cccc(C)c2)c2nc3ccccc3nc12,-3,3,-1,7,35*,19
Cc1c(Cl)cccc1N=c1c([N+](=O)[O-])nn(-c2ccccc2)n1O,-3,16,-6,-51,-8,·
CC(C)NC(=O)N(C)C[C@@H]1Oc2cc(-c3cncnc3)ccc2S(=O)(=O)N([C@@H](C)CO)C[C@H]1C,·,-2,·,·,·,·
COc1ccc(Nc2nccc(-c3cccc(N)c3)n2)cc1,5,-33,-117,-130,-273,-177
CC(=O)Oc1ccc(CC(C(=O)O)N2C(=O)c3ccccc3C2=O)cc1 (stereo not given),2,11,8,7,1,·
O=c1cc(CNc2cc(Cl)ccc2Cl)nc2sccn12,-2,·,-6,-16,-3,·
CO[C@H]1CN(C)C(=O)c2ccc(NS(=O)(=O)c3ccccc3Cl)cc2OC[C@H](C)NC[C@H]1C,·,3,·,·,·,·
Cc1noc(C)c1CSc1nc2[nH]ncc2c(=O)n1-c1ccccc1,-1,-28,39,32,55*,55*
Cc1cc(Nc2ccccc2N2CCOCC2)n2ncnc2n1,-2,7,4,5,35*,25
COc1ccc(Nc2nnc(-c3ccc(O)cc3)c3ccccc23)cc1C(N)=O,-3,·,-3,-6,39*,23
CCOc1ccc(-c2cc(CCCC(=O)NCCc3ccc(OC)c(OC)c3OC)no2)cc1,-6,-42,-10,14,37*,10
SMILES,SMARCA2 activ,esBAF inh,Jurkat NFkB inh,Gli-Sufu antag,697 NFkB inh,697 NFkB conf
Cc1nc2c(-c3ccc(F)cc3)cnn2c(N)c1-c1ccccc1,-7,-53,-36,41,-310,-224
CO[C@H]1CC[C@H]2CCN(C)C(=O)C[C@@H](c3ccccc3)CN(C)C(=O)c3cc(C#N)ccc3OC[C@H]1O2,·,-2,·,·,·,·
Cc1cc(C(=O)N/N=C/c2sc(N3CCOCC3)nc2-c2ccccc2)c(C)o1,-3,10,19,22,40*,13
CC(=O)Nc1cccc(-c2nc3ccccc3s2)c1,1,37,-82,-79,-82,·
CC(=O)N[C@@H]1CC[C@@H](CCNC(=O)C2CCC2)O[C@@H]1CO,·,1,·,·,·,·
COc1cc(-c2cc(=O)c3c(O)c(OC)c(OC)c(OC)c3o2)cc(OC)c1OC,0,10,0,18,39*,38*
CO[C@@H]1CC[C@@H]2CCOc3c(C#N)cccc3C(=O)N(C)[C@@H](C)C(=O)N(C)C[C@H]1O2,·,-6,·,·,·,·
Cc1cc(C)cc(NC(=O)Nc2ccc(NC(=O)c3ccccc3O)cc2)c1,-4,2,14,9,36*,37*
O=C(N/N=C/c1sc(N2CCOCC2)nc1-c1ccccc1)c1ccccc1F,·,·,6,-1,40*,21
C[C@@H]1CCCCO[C@H](CN(C)S(=O)(=O)c2cn(C)cn2)[C@@H](C)CN([C@H](C)CO)C(=O)c2cc(NC(=O)Nc3ccc4c(c3)OCO4)ccc2O1,·,1,·,·,·,·
C[C@@H]1CN([C@@H](C)CO)C(=O)c2cccc(NC(=O)Nc3ccc(C(F)(F)F)cc3)c2O[C@H]1CN(C)S(=O)(=O)c1ccccc1,·,-3,·,·,·,·
C[C@H]1CN([C@@H](C)CO)C(=O)c2cc(Br)cnc2O[C@H]1CN(C)C(=O)Nc1ccc(F)cc1,·,0,·,·,·,·
CCOC(=O)C1CCN(C/C=C/c2ccccc2OC)CC1,-1,0,1,-5,38*,-2
C/C(N)=C(/C#N)C(=O)COC(=O)c1cc(C)n(-c2ccc(F)cc2)c1C,4,67*,-61,-41,-498,-294
CN1C(=O)c2cc(NC(=O)Nc3ccccc3)ccc2OC[C@@H]2O[C@@H](CC(=O)O)CC[C@H]21,·,-3,·,·,·,·
COc1ccc(/C=C2\SC(=S)N(CCC(=O)Nc3cccc(C(=O)O)c3)C2=O)cc1,-3,-12,-5,6,42*,39*
COc1ccc(NC(=O)Nc2cccc3c2O[C@@H](CN(C)Cc2ccc(Cl)c(Cl)c2)[C@@H](C)CN([C@@H](C)CO)C3=O)cc1,·,12,·,·,·,·
C[C@H]1CN([C@@H](C)CO)S(=O)(=O)c2ccc(C#CC3CC3)cc2O[C@@H]1CN(C)C(=O)C1CCCCC1,·,5,·,·,·,·
CCOc1ccc2[nH]c3c(N4CCN(c5ccccn5)CC4)ncnc3c2c1,2,-3,0,44,45*,27
COc1cccc(-c2noc(CCC(=O)NCCc3ccccc3)n2)c1,-6,-69,-9,8,49*,49*
CCC(=O)Nc1ccc2c(c1)OC[C@@H](C)N(Cc1ccccc1OC)C[C@H](C)[C@@H](OC)CN(C)C2=O,·,-7,·,·,·,·
Oc1ccc(Oc2ccc3c(C(F)(F)F)cc(C(F)(F)F)nc3n2)cc1,-4,-1,13,8,46*,22

# Screens deposited in PubChem BioAssay by several laboratories.
